Assay results as given in PubChem BioAssay.
Active and inactive are the calls of the source.

Tests used:
[1] = system: PRMT1 (protein arginine N-methyltransferase 1); test: small molecules binding arginine methyltransferase PRMT1 – biochemical, small-molecule microarray, 635 nm fluorescence, primary screen (AID 1088); details: higher = more signal;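 also: binding of Prmt1 protein to compounds spotted on small-molecule microarray slides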
[2] = growth effects on S. cerevisiae YJM789 – YJM789 clinical isolate, OD600, 24 h, basal, primary screen (AID 1089); details: higher = more signal, called active from +8 up or from −8 down;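 also: growth of clinical yeast isolate S. cerevisiae YJM 789 seeded 1000 cells per well; test concentration not given here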
[3] = S. pombe growth modifiers, basal conditions – strain 972, OD600, 24 h, no modulator, primary screen (AID 1090);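 also: basal condition with compound alone and no growth modifier present; test concentration not given here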; details: S. pombe 972 growth, higher = more signal, called active from +8 up or from −8 down
[4] = budding yeast growth modifiers under rapamycin – strain BY4716, OD600, 96 h, primary screen (AID 1091); also: test concentration not given here; details: S. cerevisiae BY4716 + rapamycin, higher = more signal, called active from +8 up or from −8 down
[5] = target: Torsin-1A-interacting protein 2 (Homo sapiens) (UniProt Q8NFQ8); test: small molecules binding lysate-expressed LULL1 – cell lysate, human LULL1 lysate, 635/667 nm fluorescence, primary screen (AID 1092); details: small-molecule microarray, hLULL1 lysate binding, 635 nm fluorescence; higher = more signal;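 also: probe is lysate of COS7 cells overexpressing human LULL1; score merges per-feature 667 nm fluorescence with signal-to-noise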
Chain of Torsin-1A-interacting protein 2 (Homo sapiens) (Q8NFQ8 whole entry, looked up): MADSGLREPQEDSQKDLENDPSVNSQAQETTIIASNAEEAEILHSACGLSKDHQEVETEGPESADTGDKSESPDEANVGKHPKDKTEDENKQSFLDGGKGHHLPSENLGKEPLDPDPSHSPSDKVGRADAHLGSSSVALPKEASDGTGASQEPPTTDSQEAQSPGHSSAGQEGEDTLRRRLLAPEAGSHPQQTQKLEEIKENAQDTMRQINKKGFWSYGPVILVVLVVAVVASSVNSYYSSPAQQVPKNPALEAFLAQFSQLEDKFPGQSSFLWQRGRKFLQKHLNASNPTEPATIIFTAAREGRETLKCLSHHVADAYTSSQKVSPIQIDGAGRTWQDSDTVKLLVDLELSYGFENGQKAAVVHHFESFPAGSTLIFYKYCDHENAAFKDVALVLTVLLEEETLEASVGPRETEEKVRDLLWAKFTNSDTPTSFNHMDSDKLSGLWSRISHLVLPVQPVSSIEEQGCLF

[6] = optical density change of DRC41 E. coli – strain DRC41, OD650, 24 h, E. coli filamentation project, primary screen (AID 1093);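 also: MC1000 strain lacking acrAB efflux and sulA so SOS filamentation is blocked; test concentration not given here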; details: E. coli DRC41 growth, higher = more signal, called active from +8 up or from −8 down
[7] = probe aLefty2 binding to arrayed compounds – biochemical, biotinylated probe, 635/667 nm fluorescence, primary screen (AID 1094); details: small-molecule microarray, higher = more signal;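 also: score merges spot fluorescence near 667 nm with spot signal-to-noise ratio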
[8] = system: Noggin (protein binding on small-molecule microarray); test: small molecules binding Noggin protein – biochemical, 635/667 nm fluorescence, primary screen (AID 1095); details: 635 nm fluorescence, higher = more signal;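 also: score merges 667 nm feature fluorescence with signal to noise over triplicate slides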
[9] = target: Neurogenic locus notch homolog protein 3 (Homo sapiens) (UniProt Q9UM47); test: small molecules binding NOTCH3 protein – biochemical, 635/667 nm fluorescence, primary screen (AID 1096); details: small-molecule microarray, 635 nm fluorescence, higher = more signal
Chain of Neurogenic locus notch homolog protein 3 (Homo sapiens) (Q9UM47 whole entry, looked up): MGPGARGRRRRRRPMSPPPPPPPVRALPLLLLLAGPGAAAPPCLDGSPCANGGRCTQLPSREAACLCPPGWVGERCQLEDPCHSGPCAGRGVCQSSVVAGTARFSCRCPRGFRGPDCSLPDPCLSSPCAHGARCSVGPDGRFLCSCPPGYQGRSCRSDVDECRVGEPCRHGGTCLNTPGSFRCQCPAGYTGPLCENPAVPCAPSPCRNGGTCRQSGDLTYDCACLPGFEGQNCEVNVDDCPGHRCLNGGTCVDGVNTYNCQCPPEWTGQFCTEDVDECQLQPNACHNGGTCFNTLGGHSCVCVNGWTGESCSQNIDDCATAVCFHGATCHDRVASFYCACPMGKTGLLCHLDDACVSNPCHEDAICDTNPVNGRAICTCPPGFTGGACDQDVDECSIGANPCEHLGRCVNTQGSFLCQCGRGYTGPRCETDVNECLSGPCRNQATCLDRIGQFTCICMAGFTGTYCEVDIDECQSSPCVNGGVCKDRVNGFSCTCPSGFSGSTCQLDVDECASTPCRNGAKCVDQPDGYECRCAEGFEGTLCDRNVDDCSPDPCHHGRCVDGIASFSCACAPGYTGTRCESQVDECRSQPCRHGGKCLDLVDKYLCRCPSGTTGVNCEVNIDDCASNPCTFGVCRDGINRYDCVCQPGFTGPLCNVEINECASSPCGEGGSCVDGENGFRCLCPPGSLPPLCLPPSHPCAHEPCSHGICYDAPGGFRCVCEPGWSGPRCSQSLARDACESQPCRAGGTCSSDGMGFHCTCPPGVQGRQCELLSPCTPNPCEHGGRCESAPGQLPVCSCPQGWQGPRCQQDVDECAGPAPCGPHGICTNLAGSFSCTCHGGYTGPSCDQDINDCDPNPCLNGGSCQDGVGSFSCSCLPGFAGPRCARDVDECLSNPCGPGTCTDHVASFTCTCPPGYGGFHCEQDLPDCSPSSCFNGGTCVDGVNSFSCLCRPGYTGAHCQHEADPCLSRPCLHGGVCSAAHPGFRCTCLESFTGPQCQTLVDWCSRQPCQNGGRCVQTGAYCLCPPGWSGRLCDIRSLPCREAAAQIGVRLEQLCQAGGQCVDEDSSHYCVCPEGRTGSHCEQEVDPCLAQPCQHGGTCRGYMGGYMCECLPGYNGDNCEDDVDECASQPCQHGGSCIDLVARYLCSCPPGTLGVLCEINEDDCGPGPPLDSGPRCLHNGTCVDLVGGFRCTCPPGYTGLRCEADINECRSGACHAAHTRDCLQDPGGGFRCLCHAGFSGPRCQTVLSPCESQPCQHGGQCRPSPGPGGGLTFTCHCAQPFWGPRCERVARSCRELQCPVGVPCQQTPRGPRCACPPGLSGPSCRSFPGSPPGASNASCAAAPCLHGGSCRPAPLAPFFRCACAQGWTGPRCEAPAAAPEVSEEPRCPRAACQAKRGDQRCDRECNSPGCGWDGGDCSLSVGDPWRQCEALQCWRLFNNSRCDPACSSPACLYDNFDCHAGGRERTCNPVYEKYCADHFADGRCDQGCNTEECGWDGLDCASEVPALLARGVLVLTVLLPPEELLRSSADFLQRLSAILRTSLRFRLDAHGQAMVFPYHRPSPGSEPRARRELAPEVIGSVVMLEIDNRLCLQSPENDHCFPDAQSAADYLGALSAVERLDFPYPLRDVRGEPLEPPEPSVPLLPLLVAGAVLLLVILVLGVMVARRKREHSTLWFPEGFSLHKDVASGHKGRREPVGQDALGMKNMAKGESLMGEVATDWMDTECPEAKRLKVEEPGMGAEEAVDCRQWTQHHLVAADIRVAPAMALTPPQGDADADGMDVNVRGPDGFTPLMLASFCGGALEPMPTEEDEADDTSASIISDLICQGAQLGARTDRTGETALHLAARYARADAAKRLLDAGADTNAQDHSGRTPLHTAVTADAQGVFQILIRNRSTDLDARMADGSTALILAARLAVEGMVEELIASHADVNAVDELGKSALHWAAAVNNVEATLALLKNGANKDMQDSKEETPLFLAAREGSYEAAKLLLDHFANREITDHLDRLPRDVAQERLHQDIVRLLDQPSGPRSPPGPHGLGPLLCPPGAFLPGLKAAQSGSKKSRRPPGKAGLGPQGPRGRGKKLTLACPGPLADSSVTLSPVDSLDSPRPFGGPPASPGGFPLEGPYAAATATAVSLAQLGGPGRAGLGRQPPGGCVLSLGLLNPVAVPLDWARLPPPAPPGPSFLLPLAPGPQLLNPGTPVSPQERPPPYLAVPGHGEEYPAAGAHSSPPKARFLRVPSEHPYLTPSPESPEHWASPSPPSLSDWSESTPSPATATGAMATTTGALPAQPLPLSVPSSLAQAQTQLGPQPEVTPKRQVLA

[10] = probe aEGFR binding to arrayed compounds – biochemical, biotinylated probe, 635/667 nm fluorescence, primary screen (AID 1097); details: small-molecule microarray, higher = more signal;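 also: probe is a biotinylated anti-EGFR antibody binding compounds printed on slides; score combines fluorescence near 667 nm and signal to noise of each spot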
[11] = system: Plasmodium falciparum Sir2 (PF13_0152, Sir2A); test: Plasmodium falciparum Sir2A binding compounds – biochemical, small-molecule microarray, 635 nm fluorescence, primary screen (AID 1098); details: fluorescence 635 nm, higher = more signal;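 also: score merges spot fluorescence intensity with its signal-to-noise ratio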
[12] = probe aDKK1 binding to arrayed compounds – biochemical, biotinylated probe, 635/667 nm fluorescence, primary screen (AID 1099); details: small-molecule microarray, higher = more signal;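 also: score merges 667nm spot fluorescence with signal to noise across triplicate slides; reference of the scale not given here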
[13] = probe aCHRDL2 binding to arrayed compounds – biochemical, biotinylated probe, 635/667 nm fluorescence, primary screen (AID 1100); details: small-molecule microarray, higher = more signal
[14] = change in splice reporter luminescence, either direction, cell-based, HEK293, spliceosome inhibition project, primary screen (AID 1101); details: HEK293 splicing luciferase reporter, 24 h, higher = more signal, called active from +8 up or from −8 down;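 also: HEK293 cells carrying a splicing-competent luciferase reporter gene; test concentration not given here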
[15] = target: Fibroblast growth factor 10 (Homo sapiens) (UniProt O15520); test: compounds binding fibroblast growth factor 10 – biochemical, small-molecule microarray, 635 nm fluorescence, primary screen (AID 1102); details: FGF10 binding, fluorescence 635 nm, higher = more signal
Chain of Fibroblast growth factor 10 (Homo sapiens) (O15520 whole entry, looked up): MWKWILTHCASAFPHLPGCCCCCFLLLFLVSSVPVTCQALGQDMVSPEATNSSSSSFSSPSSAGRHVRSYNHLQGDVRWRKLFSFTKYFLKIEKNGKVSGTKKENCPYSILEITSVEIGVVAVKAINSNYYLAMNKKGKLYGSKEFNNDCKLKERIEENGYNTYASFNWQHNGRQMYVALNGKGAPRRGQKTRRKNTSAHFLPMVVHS

[16] = system: glycogen synthase kinase-3 (GSK3A per assay name; protocol says GSK3B); test: compounds binding glycogen synthase kinase-3 – biochemical, small-molecule microarray, 635 nm fluorescence, GSK3A, primary screen (AID 1103); details: fluorescence 635 nm, higher = more signal; also: the record names both GSK3A and GSK3B
[17] = target: Epidermal growth factor receptor (Homo sapiens) (UniProt P00533); test: compounds binding epidermal growth factor receptor – biochemical, small-molecule microarray, 635 nm fluorescence, primary screen (AID 1104); details: EGFR binding, higher = more signal;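 also: score merges 667 nm emission intensity with spot signal to noise over triplicate slides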
Chain of Epidermal growth factor receptor (Homo sapiens) (P00533 whole entry, looked up): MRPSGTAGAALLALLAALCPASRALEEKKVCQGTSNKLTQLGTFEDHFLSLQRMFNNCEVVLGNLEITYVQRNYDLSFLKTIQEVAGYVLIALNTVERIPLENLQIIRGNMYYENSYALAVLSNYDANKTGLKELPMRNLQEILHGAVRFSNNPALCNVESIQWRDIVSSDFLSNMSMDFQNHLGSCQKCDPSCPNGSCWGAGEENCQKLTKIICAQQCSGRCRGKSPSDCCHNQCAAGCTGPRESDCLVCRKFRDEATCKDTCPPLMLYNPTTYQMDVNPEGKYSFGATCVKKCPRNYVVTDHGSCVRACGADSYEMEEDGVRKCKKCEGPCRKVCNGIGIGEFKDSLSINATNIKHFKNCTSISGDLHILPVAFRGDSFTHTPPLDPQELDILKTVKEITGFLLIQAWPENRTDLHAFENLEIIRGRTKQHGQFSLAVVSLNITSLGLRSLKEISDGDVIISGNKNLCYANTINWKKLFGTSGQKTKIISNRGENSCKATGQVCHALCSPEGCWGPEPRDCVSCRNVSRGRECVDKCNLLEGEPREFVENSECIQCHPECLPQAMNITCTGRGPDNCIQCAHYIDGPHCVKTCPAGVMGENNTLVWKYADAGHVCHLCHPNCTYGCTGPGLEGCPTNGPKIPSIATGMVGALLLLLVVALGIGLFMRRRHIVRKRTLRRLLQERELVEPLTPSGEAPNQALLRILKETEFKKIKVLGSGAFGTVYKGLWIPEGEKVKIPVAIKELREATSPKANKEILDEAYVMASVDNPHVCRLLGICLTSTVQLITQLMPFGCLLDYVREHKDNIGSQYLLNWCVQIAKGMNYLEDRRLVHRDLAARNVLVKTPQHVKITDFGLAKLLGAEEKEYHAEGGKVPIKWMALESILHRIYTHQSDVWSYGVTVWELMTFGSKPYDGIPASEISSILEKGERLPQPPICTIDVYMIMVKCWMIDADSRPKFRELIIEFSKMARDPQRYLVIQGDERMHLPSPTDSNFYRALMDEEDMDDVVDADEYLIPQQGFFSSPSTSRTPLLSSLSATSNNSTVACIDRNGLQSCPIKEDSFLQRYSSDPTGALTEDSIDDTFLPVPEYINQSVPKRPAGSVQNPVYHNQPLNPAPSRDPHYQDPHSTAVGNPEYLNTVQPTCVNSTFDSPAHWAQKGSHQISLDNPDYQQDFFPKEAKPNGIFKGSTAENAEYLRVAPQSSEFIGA

[18] = target: Follistatin-related protein 3 (Homo sapiens) (UniProt O95633); test: compounds binding follistatin-related protein 3 – biochemical, small-molecule microarray, 635 nm fluorescence, primary screen (AID 1105); details: FSTL3 binding, higher = more signal;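 also: score merges emission near 667 nm and signal to noise per printed spot across three slides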
Chain of Follistatin-related protein 3 (Homo sapiens) (O95633 whole entry, looked up): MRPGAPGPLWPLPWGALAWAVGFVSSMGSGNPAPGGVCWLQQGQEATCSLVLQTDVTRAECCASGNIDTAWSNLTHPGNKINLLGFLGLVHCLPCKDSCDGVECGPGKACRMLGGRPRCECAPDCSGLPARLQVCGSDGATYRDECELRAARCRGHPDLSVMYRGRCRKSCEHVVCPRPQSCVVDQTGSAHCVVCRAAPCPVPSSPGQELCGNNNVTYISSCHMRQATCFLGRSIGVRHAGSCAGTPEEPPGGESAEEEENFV

[19] = target: Dickkopf-related protein 1 (Homo sapiens) (UniProt O94907); test: small molecules binding DKK1 protein – biochemical, small-molecule microarray, 635 nm fluorescence scan, primary screen (AID 1106); details: higher = more signal;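 also: score merges emission near 667 nm with signal to noise over three replicate slides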
Chain of Dickkopf-related protein 1 (Homo sapiens) (O94907 whole entry, looked up): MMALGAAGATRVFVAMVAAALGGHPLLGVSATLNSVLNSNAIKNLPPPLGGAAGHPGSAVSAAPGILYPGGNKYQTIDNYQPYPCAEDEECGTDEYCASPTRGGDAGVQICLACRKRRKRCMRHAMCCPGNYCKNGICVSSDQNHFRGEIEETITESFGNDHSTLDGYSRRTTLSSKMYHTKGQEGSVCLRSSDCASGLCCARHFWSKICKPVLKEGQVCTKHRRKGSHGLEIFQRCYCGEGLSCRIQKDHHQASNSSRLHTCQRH

[20] = system: Inhibin beta A chain (activin A); test: small molecules binding activin A – biochemical, small-molecule microarray, 635 nm fluorescence scan, primary screen (AID 1107); details: INHBA, higher = more signal;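 also: mouse activin A protein probed at 4.33 µg/mL on printed slides; score merges bound-protein fluorescence near 667 nm with spot signal-to-noise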

| Structure (SMILES) | composite z-score [1] | z-score [2] | z-score [3] | z-score [4] | composite z-score [5] | z-score [6] | composite z-score [7] | composite z-score [8] | composite z-score [9] | composite z-score [10] | composite z-score [11] | composite z-score [12] | composite z-score [13] | z-score [14] | composite z-score [15] | composite z-score [16] | composite z-score [17] | composite z-score [18] | composite z-score [19] | composite z-score [20] |
| --- | --- | --- | --- | --- | --- | --- | --- | --- | --- | --- | --- | --- | --- | --- | --- | --- | --- | --- | --- | --- |
| O=C1[C@@H]2[C@@H](CC(COc3ccccc3)=C3[C@@H](CCc4ccccc4)OB(O)C[C@@H]32)C(=O)N1Cc1ccccc1 | -0.0537 | -0.402 (inactive) | -1.04 (inactive) | 0.297 (inactive) | 0.828 | -0.874 (inactive) | -0.274 | 0.204 | 0.359 | -0.116 | 0.393 | -0.185 | -0.23 | -0.74 (inactive) | 0.747 | 0.081 | 0.292 | 0.163 | 0.147 | 0.343 |
| COCC(=C=CC[C@H](O)c1cccc(OCCO)c1)C[C@H](O)COCc1ccccc1 | 0.949 | -0.244 (inactive) | -1.43 (inactive) | -0.271 (inactive) | 2.22 | -0.142 (inactive) | 0.084 | 0.546 | 0.237 | 0.0167 | 1.66 | 0.39 | -0.121 | 0.13 (inactive) | 1.17 | 0.677 | -0.751 | 0.0438 | -0.529 | 1.03 |
| COC(=O)[C@@]1(Cc2ccccc2CN=[N+]=[N-])N=C(c2ccc(OCCCO)cc2)O[C@H]1c1ccccc1CN=[N+]=[N-] | 0.812 | 0.84 (inactive) | 1.96 (inactive) | 35.5 (active) | 1.3 | 0.478 (inactive) | -0.0458 | -0.56 | -0.498 | -0.21 | 1.32 | -0.0486 | 1.02 | -1.34 (inactive) | -0.304 | -0.568 | -1.48 | -0.774 | -1.02 | -0.0879 |
| NC(=O)[C@@H]1[C@H]2C(=O)O[C@H](c3ccccc3)[C@H](c3ccccc3)N2[C@H](c2ccc(OCCO)cc2)[C@@]12C(=O)Nc1ccc(C#CCCO)cc12 | 1.45 | 1.58 (inactive) | 0.883 (inactive) | 2.3 (inactive) | 1.85 | 0.459 (inactive) | 0.0847 | -0.159 | -0.0629 | -0.0622 | 0.344 | 0.585 | 0.823 | 1.02 (inactive) | 0.372 | -0.168 | -0.385 | -0.12 | 0.0322 | 0.297 |
| Cc1cccc([C@H]2C[C@H]3C(Br)=C[C@@H]2C(=O)[C@]32CO2)c1 | -0.373 | -0.749 (inactive) | -20.5 (active) | -1.2 (inactive) | -0.831 | 0.779 (inactive) | -0.0416 | -0.329 | -0.867 | -0.626 | -0.256 | -0.423 | -0.0607 | -0.517 (inactive) | -0.711 | -0.869 | -0.0431 | -0.412 | 0.404 | 1.37 |
| CCCCCN1CC=CC23O[C@@H]4/C=C\CCC(C)OC(=O)C4[C@H]2C(=O)N(CCCCCCO)[C@@H]3C1=O (stereo not given in full) | 0.523 | 0.735 (inactive) | 0.157 (inactive) | -0.635 (inactive) | 1.79 | 1.24 (inactive) | -0.119 | 0.296 | 0.109 | -0.126 | 1.44 | -0.219 | 0.248 | -0.833 (inactive) | -0.381 | -0.459 | -0.434 | -0.303 | -0.397 | 1.13 |
| COc1cc2c(cc1O)C(c1cccs1)N(Cc1sc3ccccc3c1Cl)CC2 (stereo not given) | 1.53 | -0.642 (inactive) | -1.93 (inactive) | -1.63 (inactive) | 3.3 | -0.31 (inactive) | 0.105 | 1.03 | 1.03 | 0.14 | 1.33 | 0.525 | 0.179 | -0.861 (inactive) | 1.46 | 1.36 | 0.495 | 1.41 | 0.726 | 0.816 |
| CCOC(=O)C1=CCC(c2ccccc2)N(S(=O)(=O)c2ccc([N+](=O)[O-])cc2)C1 (stereo not given) | -0.411 | 0.687 (inactive) | 0.668 (inactive) | 1.25 (inactive) | 1.33 | -0.319 (inactive) | -0.0081 | -0.578 | 0.0968 | 0.0506 | -0.0755 | 0.36 | 0.507 | -0.33 (inactive) | -0.16 | 0.265 | 0.0475 | 0.163 | -0.115 | 0.918 |
| O=C1C2C=CC(C(O)c3ccc(I)cc3)N(Nc3ccccc3)C2C(=O)N1c1ccccc1 (stereo not given) | 1.34 | -0.165 (inactive) | 0.912 (inactive) | 0.879 (inactive) | 3.31 | -0.882 (inactive) | 0.265 | -0.369 | 0.82 | 0.0352 | 1.1 | 1.06 | 1.21 | 0.189 (inactive) | 0.455 | 1.29 | 0.0244 | 0.859 | 0.263 | 1.06 |
| CCN(CC)c1ccc(N2CC=CC34O[C@@H]5C=CCCOC(=O)C5[C@H]3C(=O)N(CCO)[C@@H]4C2=O)cc1 (stereo not given in full) | -1.15 | -0.562 (inactive) | -1.07 (inactive) | -0.315 (inactive) | -0.66 | 0.701 (inactive) | -0.235 | -1.42 | -0.477 | -0.201 | -0.0437 | -0.289 | 0.269 | -0.688 (inactive) | -0.504 | -0.908 | -0.869 | -1.45 | -0.351 | -0.589 |
